Tau fluor counter – counter-screen for tau fibril formation inhibitors. hit rate 0.93% among 280,000. AID 1463. tau K18 P301L Alexa594 fluorescence, heparin fibrillization. Potency, µM (highest dose often 57.7 µM), for inactives: at the highest dose activity change, negative = decrease; also: nearly all actives have a fitted effect of over 55% in size
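Human K18 P301L tau (15 uM unlabeled plus 0.24 uM Alexa 594-labeled, final) in 100 mM sodium acetate pH 7 was mixed with compound and 20 uM heparin and incubated 6 hr at 37 C.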
TRb-SRC2 inh – TRbeta-SRC2 interaction inhibition; TRbeta-SRC2 peptide binding, fluorescence polarization; receptor liganded with 1 µM T3; AID 1469; P10828; Potency, µM (doses to about 106 µM), inactives show at the top dose activity change, negative = inhibition, usual class: inhibitors; hit rate 0.065% among 280,000;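 also: plate controls were bound peptide for no effect and peptide without receptor for full effect; nearly all actives have a fitted effect of over 50% in size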
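Polarization signal, normalized between peptide-alone and full complex controls, measured compound effects on T3-liganded human TRb LBD (0.6 uM) binding 20 nM Texas Red SRC2 peptide after 5 hr.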
RGS12 GoLoco inh – inhibitors of human Gai1-RGS12 GoLoco interaction (red fluorophore) | P63096 | Gai1:RGS12 GoLoco peptide FP, rhodamine, 10 min | Potency, µM (series often up to 61.6 µM), inactives show at the highest dose activity, negative = inhibition, usual class: inhibitors | hit rate 0.44% among 230,000 | AID 880; active = well fitted inhibition curve with a large enough effect, not every such curve was filed as active; inactive = no such curve, though single readings can be large or run the other way; also: nearly all actives have a fitted effect of over 30% in size
Target sequence (P63096 whole entry, looked up): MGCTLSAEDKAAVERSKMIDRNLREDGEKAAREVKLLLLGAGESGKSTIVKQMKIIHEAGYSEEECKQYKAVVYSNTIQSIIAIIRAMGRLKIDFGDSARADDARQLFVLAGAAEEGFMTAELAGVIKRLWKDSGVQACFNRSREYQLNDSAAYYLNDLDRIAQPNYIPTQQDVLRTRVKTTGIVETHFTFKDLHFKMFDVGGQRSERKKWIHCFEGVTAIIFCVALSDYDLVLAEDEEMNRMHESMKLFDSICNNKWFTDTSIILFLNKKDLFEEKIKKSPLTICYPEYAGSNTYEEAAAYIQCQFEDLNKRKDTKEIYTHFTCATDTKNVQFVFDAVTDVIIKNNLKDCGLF
Tau fibril FP – inhibitors of human tau fibril formation. K18 P301L tau heparin fibrillization, Alexa594 FP, 6 h. AID 1468. Potency, µM (series often up to 57.7 µM), without a hit: at the top dose activity, negative = inhibition, hits mostly inhibitors. hit rate 0.39% among 280,000. P10636; also: nearly all actives have a fitted effect of over 55% in size
Target sequence (P10636 561-689 P618L limits assumed): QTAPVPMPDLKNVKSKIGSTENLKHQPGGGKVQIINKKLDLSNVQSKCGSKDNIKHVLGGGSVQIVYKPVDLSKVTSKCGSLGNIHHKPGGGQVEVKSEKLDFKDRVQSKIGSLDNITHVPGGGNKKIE
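Steps: dispense K18 P301L tau (15 uM plus 0.24 uM Alexa 594 tracer, final) in pH 7 sodium acetate; add compound; add heparin (20 uM final); incubate 6 hr, 37 C; add ThT (30 uM final); after 1 hr ambient, read FP.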
Tau ThT inhib – tau fibrillization inhibition (ThT binding); P10636; hit rate 2.1% among 270,000; Potency, µM (highest dose often 57.4 µM), for inactives: at the highest dose activity, negative = inhibition, actives largely listed as inhibitors; recombinant tau K18 P301L (four-repeat tau fragment), heparin-induced fibrillization, ThT fluorescence; also: nearly all actives have a fitted effect of over 55% in size
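Heparin-induced (20 uM) aggregation of recombinant human K18 P301L tau, 15 uM unlabeled with 0.24 uM labeled, pH 7 acetate buffer, 6 hr at 37 C with compound. Fibrils quantified by 30 uM ThT fluorescence after 1 hr ambient incubation.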
TR SRC2 fluor cs – counter-screen for TRb-SRC2 inhibitors: fluorescence interference. TRb/SRC2 Texas Red total fluorescence interference. hit rate 0.29% among 280,000. Potency, µM (series often up to 106 µM), for the others: at the highest dose fluorescence change, negative = quenching. AID 1479; active = well fitted curve in either direction with a large enough effect; inconclusive = small, poorly fitted or top-dose-only effect
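Flags fluorescent or light-absorbing compounds by total fluorescence, S + 2P, at 555 nm excitation and 632 nm emission. Mixture: 20 nM Texas Red SRC2 peptide, 0.6 uM human TRb LBD, 1 uM T3, 5% DMSO; compound exposure 5 h at ambient temperature.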
An asterisk follows results filed as active; [ ] = dose if it differs, or a comment. Most compounds without a hit are left out; they make up all but 3.2% or so of the library. Unless noted, calls follow the shape of the dose curve; as a rule, active = well fitted curve in the direction sought with a large enough effect; inconclusive = small, poorly fitted or top-dose-only effect, or another doubt; inactive = no such curve, though single readings can be large; an effect the other way counts as inactive or inconclusive. Unless noted, % is scaled to controls: 0 for no effect and ±100 for the full control effect; potency is read from the fitted curve at half-maximal effect.

Results for COc1ccccc1N1CCN(C(=O)CCc2c(C)nn(-c3ccc(N4CCCC4)nn3)c2C)CC1 ?
Tau fluor counter: 3.7%; TRb-SRC2 inh: 5.7%; Tau fibril FP: -0.4%; Tau ThT inhib: -4.4%; TR SRC2 fluor cs: 2.6%

Results for Cc1ccc2[nH]cc(C(c3ccccc3)c3cccs3)c2c1 (stereo not drawn) ?
Tau fluor counter: 7.94µM*[quencher]; TRb-SRC2 inh: -11.5%; Tau fibril FP: inconclusive; Tau ThT inhib: inconclusive; TR SRC2 fluor cs: -2.5%

How did CCN1CCN(c2ccc(N=Cc3ccc(O)cc3O)cc2)CC1 do in these assays?
Tau fluor counter: inconclusive; TRb-SRC2 inh: -5.6%; RGS12 GoLoco inh: 14.1%; Tau fibril FP: inconclusive; Tau ThT inhib: 15.8µM*; TR SRC2 fluor cs: -1.4%

How did O=C(O)c1ccc(Cl)c(S(=O)(=O)Nc2ccc3[nH]c(=O)[nH]c3c2)c1 do in these assays?
Tau fluor counter: inconclusive; TRb-SRC2 inh: -9.7%; RGS12 GoLoco inh: 9.1%; Tau fibril FP: inconclusive; Tau ThT inhib: 14.1µM*; TR SRC2 fluor cs: -10.5%

What do the screens show for `Cc1ccc(S(=O)(=O)c2c(N)n(/N=C/c3ccco3)c3nc4ccccc4nc23)cc1C`?
Tau fluor counter: inconclusive; TRb-SRC2 inh: -5.5%; RGS12 GoLoco inh: 212.0%; Tau fibril FP: inconclusive; Tau ThT inhib: 15.8µM*; TR SRC2 fluor cs: -1.9%

What do the screens show for `Cc1cc(SCC(=O)c2ccc3c(c2)OCO3)nc2ccccc12`?
Tau fluor counter: inconclusive; TRb-SRC2 inh: 6.7%; RGS12 GoLoco inh: 37.6%; Tau fibril FP: -13.3%; Tau ThT inhib: inconclusive; TR SRC2 fluor cs: 6.2%

Results for O=C1C=C(N2CCN(C3=CC(=O)CCC3)CC2)CCC1 ?
Tau fluor counter: -26.4%; TRb-SRC2 inh: -4.1%; RGS12 GoLoco inh: -7.1%; Tau fibril FP: inconclusive; Tau ThT inhib: 25.1µM*; TR SRC2 fluor cs: 0.3%

Results for Cc1ccc(NC(=O)CCC(=O)N/N=C/c2ccc([N+](=O)[O-])o2)cc1C ?
Tau fluor counter: -11.6%; TRb-SRC2 inh: 1.6%; RGS12 GoLoco inh: -5.2%; Tau fibril FP: -3.8%; TR SRC2 fluor cs: -2.3%

What do the screens show for `CCN(C(=O)c1coc(=O)c(Br)c1)c1ccc2c(c1)OCO2`?
Tau fluor counter: inconclusive; TRb-SRC2 inh: -8.1%; RGS12 GoLoco inh: -19.7%; Tau fibril FP: inconclusive; Tau ThT inhib: 22.4µM*; TR SRC2 fluor cs: -0.4%

What do the screens show for `COC(=O)[C@H](CC(C)C)NC(=O)c1ccc(NC[C@@H](N)CS)cc1-c1cccc2ccccc12`?
TRb-SRC2 inh: 2.1%; TR SRC2 fluor cs: 2.6%

How did COc1ccc(Cn2nnc3c(=O)[nH]c(C4CCN(C(=O)c5ccc(C)cc5)CC4)nc32)cc1OC do in these assays?
Tau fluor counter: -6.2%; TRb-SRC2 inh: 0.0%; Tau fibril FP: -3.3%; Tau ThT inhib: -3.4%; TR SRC2 fluor cs: -6.9%

What do the screens show for `CCOC(=O)/C=c1\s/c(=C(\C#N)C(=O)NC)n(-c2ccccc2)c1=O`?
Tau fluor counter: -7.2%; TRb-SRC2 inh: -2.1%; RGS12 GoLoco inh: 23.5%; Tau fibril FP: -5.9%; Tau ThT inhib: inconclusive; TR SRC2 fluor cs: 5.6%

What do the screens show for `CC1(C)CC(=O)C(N=Nc2ccc3ncsc3c2)=C(O)C1`?
Tau fluor counter: -9.6%; TRb-SRC2 inh: -21.7%; RGS12 GoLoco inh: -6.7%; Tau fibril FP: 4.8%; Tau ThT inhib: inconclusive; TR SRC2 fluor cs: 2.0%

How did O=C(N/N=C/c1ccccn1)c1sc2ccccc2c1Cl do in these assays?
Tau fluor counter: inconclusive; TRb-SRC2 inh: -0.5%; RGS12 GoLoco inh: 13.0%; Tau fibril FP: -7.5%; Tau ThT inhib: inconclusive; TR SRC2 fluor cs: -2.9%

How did COc1ccc(-c2nc(SCC(=O)Nc3ccc4c(c3)OCO4)c(-c3ccc(OC)cc3)[nH]2)cc1 do in these assays?
Tau fluor counter: inconclusive; TRb-SRC2 inh: -3.6%; Tau fibril FP: 2.9%; Tau ThT inhib: -10.0%; TR SRC2 fluor cs: -13.5%

How did CC[C@H](C)[C@H](NC(=O)CNC(=O)[C@H](C)NC(=O)[C@H](C)N)C(=O)NCC(=O)N[C@H](C(=O)N[C@@H](CC(C)C)C(=O)N[C@H](C(=O)N[C@H](C(=O)O)C(C)C)[C@@H](C)O)[C@@H](C)CC do in these assays?
TRb-SRC2 inh: -1.3%; TR SRC2 fluor cs: -1.5%

High-throughput results (PubChem BioAssay)
